Measurements: PubChem BioAssay AID504710 (Sanford-Burnham Center for Chemical Genomics, 2011)
Calls of active or inactive are those of the source.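 How the source made its calls: active means inhibition reaching about 16% in any single replicate (limit read from the data); inactive means the rest.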

Molecular target: Hexokinase HKDC1 (Homo sapiens) (UniProt Q2TB90)
Assay: compounds lowering human HKDC1 activity – biochemical, single concentration, confirmation (AID 504710)
Details: recombinant HKDC1, G6PDH/diaphorase/resazurin fluorescence; at 20 µM; hits give high values

Sequence of Hexokinase HKDC1 (Homo sapiens) (Q2TB90 whole entry, looked up): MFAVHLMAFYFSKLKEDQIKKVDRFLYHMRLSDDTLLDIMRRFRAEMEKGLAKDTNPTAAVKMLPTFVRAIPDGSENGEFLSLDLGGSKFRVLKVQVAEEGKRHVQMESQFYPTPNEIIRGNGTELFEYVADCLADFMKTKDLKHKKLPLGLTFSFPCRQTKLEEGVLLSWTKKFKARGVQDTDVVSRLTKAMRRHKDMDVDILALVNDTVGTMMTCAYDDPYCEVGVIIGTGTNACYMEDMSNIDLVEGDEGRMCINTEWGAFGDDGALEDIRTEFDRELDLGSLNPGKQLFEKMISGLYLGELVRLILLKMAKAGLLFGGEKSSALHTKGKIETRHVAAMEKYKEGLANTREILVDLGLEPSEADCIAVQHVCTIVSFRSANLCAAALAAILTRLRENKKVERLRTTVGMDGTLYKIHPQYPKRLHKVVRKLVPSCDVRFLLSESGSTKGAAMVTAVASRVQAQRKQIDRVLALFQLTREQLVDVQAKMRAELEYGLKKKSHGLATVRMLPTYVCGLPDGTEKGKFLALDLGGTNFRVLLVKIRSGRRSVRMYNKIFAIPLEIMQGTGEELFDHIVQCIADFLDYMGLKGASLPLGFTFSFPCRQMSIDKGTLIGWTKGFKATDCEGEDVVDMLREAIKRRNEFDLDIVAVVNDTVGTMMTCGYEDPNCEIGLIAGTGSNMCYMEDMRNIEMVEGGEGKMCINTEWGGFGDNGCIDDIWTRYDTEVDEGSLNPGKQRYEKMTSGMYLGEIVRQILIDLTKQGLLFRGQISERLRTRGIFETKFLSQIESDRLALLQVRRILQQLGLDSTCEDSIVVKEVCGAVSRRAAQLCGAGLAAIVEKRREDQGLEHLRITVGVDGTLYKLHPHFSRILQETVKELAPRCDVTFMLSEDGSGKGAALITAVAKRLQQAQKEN

inhibition, active:
CC(C)c1ccc(S(=O)(=O)/N=C2/C=C(Sc3ncn[nH]3)C(=O)c3ccccc32)cc1 60.8%, CCOC(=O)c1ccc(NC2=CC(=O)C(=O)c3ccccc32)cc1 27.6%, Cc1ccc(-n2c3nc(=O)[nH]c(=O)c-3cc3cc([N+](=O)[O-])ccc32)cc1C 65.3%, CC(C)(C)c1c(Cl)c(O)c(-c2ccccc2)c(=O)n1-c1ccccc1 40.9%, O=C1C(N2CCOCC2)=C(n2nnc3ccccc32)C(=O)c2ccccc21 54.8%, CNCc1ccccc1Sc1cc(O)ccc1O 64.6%, Cc1ccc2cc(CCNC(=O)c3ccc(S(=O)(=O)N4CCCCC4)cc3)c(=O)[nH]c2c1 39.8%, COc1ccc(-n2c(C)cc(C(=O)CCl)c2C)cc1 34.3%, CCCCC(CC)CN=C(N)NC(N)=NCCCCCCN=C(N)NC(N)=NCC(CC)CCCC (configuration not stated) 45.9%, O=C(CSc1nnc(CCCN2C(=O)c3cccc4cccc(c34)C2=O)n1-c1ccccc1)N1CCN(CCO)CC1 47.6%, COCC(=O)OC1CCn2c1nc1c2C(=O)C(C)=C(NC(C)=O)C1=O (configuration not stated) 79.4%, O=c1c2ccccc2nc2n1CCC2 67.1%, NC1=C(Br)C(=O)c2ncccc2C1=O 50.8%, COc1ccc(NC(=O)CSc2ccc(-c3ccco3)nn2)c(OC)c1 70.8%, CC(C)c1nc2oc3c(=O)[nH]cnc3c2c2c1COC(C)(C)C2 48.4%, O=C1C=C(N2CCOCC2)c2ccccc2C1=O 79.4%, O=C1C=CC(=O)C(C2=C3C(=O)N(CCc4ccccc4)CC(=O)N3CCC2)=C1 70.9%, CCOc1ccc(-n2c(C)cc(C(=O)CCl)c2C)cc1 28.5%, O=C(O)c1cc(N2N=C(C(F)(F)F)/C(=C/C=C/c3ccco3)C2=O)ccc1Cl 57.5%, O=c1c2ccccc2nc(/C=C/c2cccnc2)n1CCc1ccccc1 38.8%, CCCC(=O)NC1=C(Cl)C(=O)c2ccccc2C1=O 81.4%, O=C1C=C(NCc2ccccc2)c2ccccc2C1=O 56%, COc1cc(/C=C2\SC(c3ccc(C)cc3)=NC2=O)ccc1O 32.2%, O=C(NC1=CC(=O)c2ccccc2C1=O)c1ccccc1 69.9%, CC(NC1=CC(=O)c2cccnc2C1=O)C(O)c1ccccc1 (configuration not stated) 43.3%

inhibition, inactive:
CC(C)(C)c1ccc(-c2csc(NNC3=NCCCCC3)n2)cc1 -39.4%, COc1ccc(NC(=O)Cc2c[nH]c3ccccc23)cc1S(=O)(=O)N1CCCCC1 -35.1%, Cn1c(SSc2ccc(-c3cccnc3)n2C)ccc1-c1cccnc1 -248%, CC(=NNc1nc2ccccc2o1)c1cc2ccccc2cn1 -77.2%, Nc1nc(N2CCN(c3ccccn3)CC2)nc2ccccc12 -44.1%, CCCCN(CCCC)C(=S)N/N=C/c1c(C)[nH]n(-c2ccccc2)c1=O -65%, CCOC(=O)Cn1c2ccc(F)cc2c2nc(C)sc21 -36.6%, CCn1c2ccccc2c2nc3cc(S(=O)(=O)N4CCOCC4)ccc3nc21 -47.4%, COc1ccc(C2=NNC(=Nc3cc(S(=O)(=O)N(C)C)ccc3C)SC2)c(OC)c1 -120%, Cc1nonc1C(=O)N/N=C/c1ccc(O)cc1O -33.6%, Cc1cc(C2=NNC(=Nc3ccc(S(=O)(=O)N4CCOCC4)cc3)SC2)c(C)n1C -46.6%, O=C1C(Cl)=C(NCc2cccnc2)C(=O)c2ccccc21 -45.1%
